# Rows were chosen to be rich in hits. Some 19% of all compounds tested hit in one or more screens of this group.
# IL-1B inflam inh = inhibitors of inflammasome signaling (IL-1 beta secretion). THP-1 LPS/ATP IL-1B secretion, AlphaLISA, 16 h; stronger effect = lower value. activity change, % at 57.5 µM. hit rate 4.7% among 360,000; in the data active means activity change below about -50%; inconclusive means mostly about -30% to -49%
#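 THP-1 cells pretreated 1 hr with compounds (up to 57.5 uM final), then stimulated with LPS (250 ng/mL final) plus ATP (1.25 mM final); secreted IL-1B measured by AlphaLISA after 16 hr, decreased signal indicating inhibition.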
# MCF10A rereplic = induces DNA re-replication in MCF 10a normal breast cells. Potency, µM (series often up to 46.1 µM), usual class: activators. hit rate 2.9% among 350,000. MCF 10A DNA re-replication, Hoechst nuclear intensity, 48 h; further: nearly all actives have a fitted effect of over 50% in size
# DT40 TDP1 no CPT = qHTS for Inhibitors of human tyrosyl-DNA phosphodiesterase 1 (TDP1): qHTS in cells in absence of CPT | AID 686978, 2013 | hit rate 15% among 420,000 | Potency, µM (series often up to 46.2 µM), most hits filed as inhibitors | DT40 Tdp1-/- hTDP1 cells, no CPT, ATP luminescence, 48 h; further: nearly all actives have a fitted effect of over 55% in size
#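 Seeded 400 DT40-hTDP1 cells/well (vehicle DMSO, no 20 nM CPT); pinned compounds; ≥48 hr at 37 °C; CellTiter-Glo luminescence as viability measure.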
# SW480 rerep = DNA re-replication induction in SW480 cells. SW480 DNA re-replication, Hoechst DNA content imaging, 48 h. Potency, µM (doses to about 46.1 µM), hits mostly activators. hit rate 1.8% among 340,000. AID 624297; further: nearly all actives have a fitted effect of over 55% in size
#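 SW480 cells exposed to compounds for 48 hr at 37 C, 5% CO2, then Hoechst-stained 40 min. Nuclear DNA content imaged by fluorescence scanning (405 nm excitation, 500-530 nm emission); re-replication scored as increased high-intensity nuclei.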
# DT40 TDP1 CPT = DT40-hTDP1 cell growth loss with CPT. hit rate 12% among 420,000. Potency, µM (series often up to 46.2 µM), usual class: inhibitors. chicken DT40 Tdp1-/-;hTDP1 cells + 20 nM CPT, ATP luminescence, 48 h. AID 686979; further: nearly all actives have a fitted effect of over 55% in size
#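 Cell growth measured by CellTiter-Glo luminescence after a minimum 48 h, 37 C compound exposure with 20 nM CPT in Tdp1-knockout DT40 cells stably expressing hTDP1, seeded 400/well; qHTS titration format.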
# Chronic BCR inh = blocks chronic active B-cell receptor signaling; ABC-DLBCL IkBa-CBG/CBR reporter, luminescence ratio, 4 h; hit rate 0.05% among 340,000; Potency, µM (top dose mostly 46.1 µM), actives largely listed as inhibitors; AID 493014; active means well fitted inhibition curve with a large enough effect in the signal ratio, with a control signal flat, not every such curve was filed as active; inconclusive means small, poorly fitted or top-dose-only effect, or effect the other way, or a change in a side signal; the % refers to the signal ratio
#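 Concentration-response series (up to 46 uM) were applied to TMD8 dual-reporter cells for 4 h at 37C with doxycycline. Green/red ratio, after filter-overlap correction, defined %Activity; red signal alone was normalised to basal cells and zero luminescence.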
# Hits are given with their value; – = inactive; ? = inconclusive; · = not tested or not shown; [ ] = another dose, or the depositor's remark. Unless noted, the call rests on the fitted dose curve; in most records, active means well fitted curve in the direction sought with a large enough effect; inconclusive means small, poorly fitted or top-dose-only effect, or another doubt; inactive means no such curve, though single readings can be large; an effect the other way counts as inactive or inconclusive.
SMILES,IL-1B inflam inh,MCF10A rereplic,DT40 TDP1 no CPT,SW480 rerep,DT40 TDP1 CPT,Chronic BCR inh
CC(=O)NC(C)(c1ccccc1)c1nc(-c2cc(F)cc(F)c2)cs1 (centres undefined),–,·,?,·,?,·
O=C(Nc1ccc(Cl)cc1F)c1cnc2sc(N3CCOCC3)nn2c1=O,·,·,–,·,–,·
COCC(=O)Nc1cc(C(=O)N2CC3CC4CC(C3)CC2C4)c2c(c1)nc(-c1ccncc1)n2C,·,·,?,·,–[9.04 µM],·
CCCCNC(=NCc1cccc(C(F)(F)F)c1)Nc1ccccc1,-83.0,?,10.3µM,?,13µM,?
Cc1c(C(=O)N2CCN(c3ccccn3)CC2)cccc1[N+](=O)[O-],–,–,–,–,–,–
CCOC(=O)c1ccc(NC(=O)Cn2c(-c3nonc3N)nc3ccccc32)cc1,–,–,?,–,16.4µM,–
Cc1ccc(S(=O)(=O)Cc2ccc(C(=O)N3CCC(C)CC3)cc2)cc1,–,?,?,?,?,–
Cc1ccc(NC(=O)CSc2nc(=O)n(CCN(C)C)c3c2CCCC3)cc1Cl,-87,–,?,?,?,?
CCCCn1nnnc1C1(C)CCC(=O)N1Cc1ccc(OC)cc1 (centres undefined),–,·,–,·,–,·
CCOc1ccccc1N1CCN(CC(=O)NC(C)c2ccccc2)CC1 (centres undefined),–,–,–,–,–,–
O=C(CCN1C(=O)/C(=C/c2ccc(Cl)cc2)SC1=S)NC1C=CS(=O)(=O)C1 (centres undefined),–,?,?,?,–,?
Cc1sc2nc(COC(=O)c3ccc(N4CCCC4)c([N+](=O)[O-])c3)[nH]c(=O)c2c1C,–,–,?,–,–,–
O=C(N/N=C/C1CC=CCC1)c1cc(-c2cccnc2)nc2ccccc12 (centres undefined),–,–,–,–,–,–
O=C(NC1CC1)c1sc2cc(Cl)ccc2c1Cl,–,–,12µM,–,?,–
Nc1c(C(=O)Nc2ccc(F)c(F)c2)sc2nc(-c3ccncc3)ccc12,·,·,–,·,–,·
COc1cc(/C=C2/SC(=Nc3ccc(O)cc3)NC2=O)ccc1O,?,5.17µM,0.651µM,4.61µM,1.03µM,?
CC(C)(C)C(=O)Nc1cccc(-c2nc3ccccc3c(=O)o2)c1,–,?,–,–,–,?
O=C(CSc1ncnc2scc(-c3ccc(F)cc3)c12)c1ccc2c(c1)OCCO2,–,–,18µM,–,21µM,?
NS(=O)(=O)c1ccc(NS(=O)(=O)c2ccc(NC(=O)C3CC3)cc2)cc1,–,–,–,–,–,–
CCc1cccc(NC(c2ccccc2)c2nnc(-c3ccccc3F)o2)c1 (centres undefined),·,·,21µM,·,?,·
COC/C=C/C1=CC(=O)C[C@H](c2ccc3c(c2)OCO3)C1,-96,?,18µM,–,?,–
COc1ccc(-c2nnc(CSc3ncnc4sc5c(c34)CCC5)o2)cc1OC,–,–,10µM,?,?,–
Cc1cccc(-c2noc(CN(C3CCCCC3)S(=O)(=O)c3ccc(F)cc3)n2)c1,·,·,14.6µM,·,20.6µM,·
CC(CC(=O)NC1CCCCC1)S(=O)(=O)c1ccc2c(c1)NC(=O)CO2 (centres undefined),–,–,–,–,–,–
CC1(C)Cc2c(sc(NC(=O)C(=O)N3CCOCC3)c2C(N)=O)CO1,–,–,–,–,–,–
SMILES,IL-1B inflam inh,MCF10A rereplic,DT40 TDP1 no CPT,SW480 rerep,DT40 TDP1 CPT,Chronic BCR inh
CCOC(=O)N1CCN(Cc2nc3cc(NC(=O)C(C)C)ccc3n2CC)CC1,–,–,?,–,–,?
CCOC(=O)c1ccc(N2C(=O)c3[nH]nc(-c4ccc(C)cc4)c3C2c2ccc(O)c(OCC)c2)cc1 (centres undefined),·,·,23µM,·,18µM,·
CCN(CCCNC(=O)C1CCN(S(=O)(=O)N2CCC3(CC2)OCCO3)CC1)c1ccccc1,–,–,–,–,–,–
CCNc1ncc2nc(-c3ccc(Cl)cc3)c(=O)n(Cc3cccc(OC)c3)c2n1,·,·,–,·,–,·
Cc1cc(Cl)ccc1NC(=O)Cn1nnc2sc(-c3ccccc3)cc2c1=O,·,·,?,·,–,·
CCN(CC)C(=O)c1sc(NC(=O)c2ccc(C)c([N+](=O)[O-])c2)c(C#N)c1C,–,–,21µM,–,?,–
Cc1cccc(NC(=S)NCCC(c2ccccc2)c2ccccc2)c1,–,?,16µM,–,?,?
FC(F)C(F)(F)Oc1cccc(Nc2nccn3c(-c4ccc5ccccc5c4)cnc23)c1,–,·,23µM,·,?,·
COCc1ccc(C(=O)NC2CCCc3c2cnn3-c2ccc(C)c(C)c2)o1 (centres undefined),–,–,?,–,18.4µM,–
CCc1cccc(C)c1NC(=O)CN1C(=O)c2c(c3ccccc3n2C)C1c1ccc(OC)cc1 (centres undefined),·,·,29.1µM,·,?,·
COc1ccc(Br)cc1/C=C/C(=O)c1ccc(NC(C)=O)cc1,-99,6.5µM,4.1µM,15µM,5.8µM,?
Cn1c(=O)n(C/C=C/c2ccccc2)c(=O)c2c1nc1n2CCN1c1ccccc1,·,·,–,·,–,·
Cc1ccc(NC(=O)CCS(=O)(=O)c2cccc3nonc23)cc1,–,–,–,–,–,–
O=C(CSc1nc(=O)n(CCCN2CCOCC2)c2c1CCCC2)Nc1cccc(Cl)c1,–,?,?,–,–,–
CCn1c(CNC(=O)COc2ccc(C(C)C)cc2)nnc1SCC(=O)Nc1ccccc1C(C)C,–,?,16µM,–,16µM,–
CC(=O)c1c(C)[nH]c(C(=O)CSc2nc3ccc(C)cc3[nH]2)c1C,–,?,15µM,–,?,–
CCN(CC)Cc1c(O)ccc2c([N+](=O)[O-])c(C)n(-c3ccc(OC)cc3)c12,-75,–,16µM,–,7.3µM,?
Cc1cccc(NC(=O)CSc2nnc(NC(=O)CN3CCCCC3)s2)c1,·,–,·,–,·,–
Cc1ccccc1NC(=O)N1CCCC(c2nc(-c3ccc(F)cc3)no2)C1 (centres undefined),–,–,–,–,?,–
CCC(Cn1nnc2ccccc2c1=O)NC(=O)Nc1cccc(C)c1C (centres undefined),·,·,–,·,–,·
CCCN1CCC(=O)N([C@H](COc2ccccc2)Cc2ccccc2)CC1,–,–,?,?,25.9µM,–
COc1cc(/C=C/C(=O)Nc2ccncc2)cc(OC)c1OC,–,–,?,–,21µM,–
CCOc1ncccc1C(=O)N1CCN(S(=O)(=O)c2cccs2)CC1,–,–,–,–,–,–
CCCCC(=O)OCC(=O)N1N=C(c2c[nH]c3ccccc23)C(O)C1c1ccc(OC)cc1 (centres undefined),–,–,?,?,?,?
